Inconclusive results are not listed. Activity calls are given as the source filed them. Calls follow the shape of the dose curve; as a rule, active = well fitted inhibition curve with a large enough effect; inconclusive = small, poorly fitted or top-dose-only effect; inactive = no such curve, though single readings can be large or run the other way.

We go through 40 compounds from PubChem BioAssay (NCATS).
% is scaled to controls: 0 for no effect and ±100 for the full control effect; potency is read from the fitted curve at half-maximal effect.

Cytochrome P450 3A7 (Homo sapiens), sequence (P24462 whole entry, looked up): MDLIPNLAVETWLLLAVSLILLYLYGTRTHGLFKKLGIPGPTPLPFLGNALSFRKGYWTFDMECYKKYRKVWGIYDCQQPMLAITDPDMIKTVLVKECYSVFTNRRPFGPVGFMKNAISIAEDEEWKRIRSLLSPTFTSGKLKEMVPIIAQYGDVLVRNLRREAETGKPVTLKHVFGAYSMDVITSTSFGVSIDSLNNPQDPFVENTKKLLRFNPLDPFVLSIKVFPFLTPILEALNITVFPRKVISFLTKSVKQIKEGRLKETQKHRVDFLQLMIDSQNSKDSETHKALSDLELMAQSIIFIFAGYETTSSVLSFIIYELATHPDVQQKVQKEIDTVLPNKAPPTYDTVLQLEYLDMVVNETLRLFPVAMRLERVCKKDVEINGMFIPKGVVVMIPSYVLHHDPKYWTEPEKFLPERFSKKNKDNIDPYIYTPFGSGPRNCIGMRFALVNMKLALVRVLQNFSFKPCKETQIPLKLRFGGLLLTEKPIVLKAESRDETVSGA

This experiment deals with Cytochrome P450 3A7 (Homo sapiens) (UniProt P24462). The experiment in a line: Cytochrome P450 family 3 subfamily A member 7 (CYP3A7) small molecule antagonists: luciferase biochemical qHTS assay (AID 1963596). Also: nearly all actives have a fitted effect of over 40% in size. Conditions: P450-Glo CYP3A7 enzyme luminescence, 1 h; series mostly up to 57.4 µM; activity change, negative = inhibition: at the top concentration. The procedure, abridged:
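In this luminescent screen, enzyme and proluciferin substrate meet test compound for 10 min before NADPH regeneration solution drives a 1 h room-temperature reaction; detection reagent halts turnover and luminescence is read 20 min later.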
As to `CCCC(=O)O`, the “activity change, negative = inhibition” value is -11.8% (inactive).
Same read-out and setting: to `CCOc1cc(C(=O)Nc2ccc(-c3nc4ncccc4o3)cc2C)cc(OCC)c1OCC` belongs -15.7% (inactive); to `Cc1ccc(-n2c(SCc3cccc(F)c3)nc3[nH]ncc3c2=O)cc1C`, 0% (inactive); to `S=C=Nc1ccc(N=C=S)cc1`, 2.64% (inactive).
The same measure, in the same setting: in the case of `C[C@H](CCCC(C)(C)O)[C@H]1CC[C@H]2[C@@H]3CC=C4C[C@@H](O)CC[C@]4(C)[C@H]3CC[C@]12C` it was 2.19% (inactive).
Still for that read-out and setting: to `N#C/C(=C/c1ccccc1Cl)c1nc2ccccc2c(=O)[nH]1` belongs -15.4% (inactive).
Regarding `O=[N+]([O-])c1cn2c(n1)OC[C@@H](OCc1ccc(-c3ccc(OC(F)(F)F)cc3)nc1)C2`, the “activity change, negative = inhibition” value was -27.4% (inactive).
On the same count and under the same terms, in the case of `NC(=O)C(CCC(F)(F)F)N(Cc1ccc(-c2ncon2)cc1F)S(=O)(=O)c1ccc(Cl)cc1` (stereo not given) it was 5.61% (inactive); in that of `Nc1ncnc2c1ncn2[C@H]1O[C@@H](C(=O)N2CCN(CC(=O)Nc3cccc4c3CNC4=O)CC2)[C@H](O)[C@@H]1O`, -20.3% (inactive); in that of `Cc1cc(Nc2ccc(NC(=O)c3ccc(Nc4ccnc5ccccc45)cc3)cc2)nc(N)n1`, 10.5% (inactive).
As to `Cc1ccc(-n2nc3c(N4CCCC(C(=O)NCc5ccccc5C)C4)nnc(C)c3c2C)cc1` (stereo not given), the Potency is 0.756 µM (active).
Same read-out and setting: in the case of `CC1(C#N)CCN(c2c(C(=O)N3CCN(S(C)(=O)=O)CC3)cnc3cc(F)c(F)cc23)CC1` it was 14.1 µM (active).
Take `CCN(CC)C(=O)c1cccnc1`: the “activity change, negative = inhibition” value is 5.04% (inactive).
For the compound `Cc1ccc(C2=Nc3ccccc3N(CC(=O)Nc3ccccc3F)C(=O)C2)cc1C`, the “activity change, negative = inhibition” value is 18.6% (inactive).
As for `COC(=O)c1cc(S(C)(=O)=O)ccc1OC`, the “activity change, negative = inhibition” value was 0.67% (inactive).
`Nc1ccn(C2O[C@H](CO)[C@@H](O)[C@@H]2O)c(=O)n1` (stereo not given in full): the “activity change, negative = inhibition” value is -0.935% (inactive).
Consider `CC(C)c1ccc(-n2ncc3c(=O)n(CC(=O)Nc4cc(F)ccc4Cl)cnc32)cc1`, for which the “activity change, negative = inhibition” value is -20.3% (inactive).
`O=C(CSc1nc(-c2ccc(F)cc2)nc2c1Cc1ccccc1O2)Nc1cccc(C(=O)O)c1`: the “activity change, negative = inhibition” value is -24% (inactive).
Same read-out and setting: to `CC(C)Nc1nc(Nc2ccccc2)nc(-c2ccccc2)n1` belongs -13% (inactive); to `Fc1ccc(-c2nc(-c3c(F)cccc3F)[nH]c2-c2ccncc2)cc1`, 0% (inactive); to `COC(C)=O`, 0.408% (inactive).
Same read-out and setting: in the case of `COc1ccc(-n2[nH]c(=O)c3[nH]c4cc(Cl)ccc4c(=O)c3c2=O)c(C)c1` it was 4.27% (inactive).
On the same count and under the same terms, in the case of `CCOc1ccc(C(NC(=O)c2cc(OC)c(OC)c(OC)c2)c2cc(Cl)c3cccnc3c2O)cc1` (stereo not given) it was -7.34% (inactive).
`COc1ccc(CNC(=O)Nc2ccc3c(c2)N(C)C(=O)c2ccccc2S3)cc1OC`: the “activity change, negative = inhibition” value was 0% (inactive).
Turning to `CNc1ccc([N+](=O)[O-])cc1-n1cnc(-c2ccc(C(F)(F)F)cc2)c1`, the “activity change, negative = inhibition” value is 27.7% (inactive).
The same measure, in the same setting: to `OCCOCCOCCO` belongs -8.33% (inactive); to `CCC(COC)n1nnc2c(Nc3ccc(OC)cc3C)nc(C)cc21` (stereo not given), 0% (inactive).
Still for that read-out and setting: in the case of `Cn1c(=O)cc(N2CCCC(N)C2)n(Cc2cc(F)ccc2C#N)c1=O` (stereo not given) it was -28.3% (inactive); in that of `COc1cccc(C(=O)NC(c2ccc(Cl)cc2)c2cc(Cl)c3cccnc3c2O)c1` (stereo not given), -6.07% (inactive).
For `O=S(O)CO`, the “activity change, negative = inhibition” value is -20.8% (inactive).
In the case of `CC[C@H]1OC(=O)C[C@@H](O)[C@H](C)[C@@H](O[C@@H]2O[C@H](C)[C@@H](O[C@H]3C[C@@](C)(O)[C@@H](O)[C@H](C)O3)[C@H](N(C)C)[C@H]2O)[C@@H](CC=O)C[C@@H](C)C(=O)/C=C/C(C)=C/[C@@H]1CO[C@@H]1O[C@H](C)[C@@H](O)[C@@H](OC)[C@H]1OC`, the “activity change, negative = inhibition” value is 0.133% (inactive).
For `Cc1ccc(Nc2nnc(-c3ccc([N+](=O)[O-])cc3)o2)cc1Cl`, the “activity change, negative = inhibition” value was -12.6% (inactive).
Same read-out and setting: to `O=C(Nc1ccccc1C(=O)Nc1ccc(CCO)cc1)c1ccc([N+](=O)[O-])cc1` belongs 0% (inactive); to `Fc1ccc(-c2c3cccc(C(F)(F)F)c3nn2Cc2ccc(F)cc2Cl)cc1`, 0% (inactive); to `CCOC(C)OCC`, -2.17% (inactive).
`CCC[C@H](N[C@@H](C)C(=O)N1[C@H](C(=O)O)C[C@@H]2CCCC[C@@H]21)C(=O)OCC`: the “activity change, negative = inhibition” value was -0.139% (inactive).
Still for that read-out and setting: in the case of `Fc1ccc(CN2CCC(Nc3ccc(C(F)(F)F)nn3)CC2)cc1F` it was -15.1% (inactive); in that of `CC(C)[C@@H]1CC[C@@H](C)C[C@H]1OC(=O)c1ccccc1O`, 5.46% (inactive); in that of `O=C1C(c2[nH]c3ccc(S(=O)(=O)O)cc3c2O)=Nc2ccc(S(=O)(=O)O)cc21`, -24.1% (inactive).
Same read-out and setting: to `CCCN(CCN1CCN(c2ccccc2OC)CC1)C1CCc2ncsc2C1` (stereo not given) belongs 22.7% (inactive).
